Source: PubChem BioAssay (NCI)
About 83,000 compounds went through this panel and 20% of them were active in at least one assay; those are over-represented in the sample as a whole.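 Assay: single dose, 48 h. Readout: percent growth (0 = no net growth; negative = cell death). Active: <10.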 The source made the active and inactive calls.

Key:
Test in all cases: NCI-60 one-dose screen, 48 h (100 = growth as untreated, 0 = no growth, -100 = all killed)
Settings in all cases: 10 µM unless noted
T-47D breast = tested on: T-47D breast
BT-549 breast = tested on: BT-549 breast
MDA-MB-435 melanoma = tested on: MDA-MB-435 melanoma
SW-620 colon = tested on: SW-620 colon
MCF7 breast = tested on: MCF7 breast
HCT-116 colon = tested on: HCT-116 colon
HCC-2998 colon = tested on: HCC-2998 colon
KM12 colon = tested on: KM12 colon

Measured: growth

COc1ccc2nc(NC(=O)CSc3nnc4n3S(=O)(=O)c3ccccc3N4C)sc2c1
inactive: T-47D breast 99.2% | BT-549 breast 113% | MDA-MB-435 melanoma 113% | SW-620 colon 107% | MCF7 breast 96.6% | HCT-116 colon 97.1% | HCC-2998 colon 108% | KM12 colon 111%

CCn1c(=S)sc2c(Nc3ccc(F)cc3)nc(-c3cccnc3)nc21
inactive: T-47D breast 30.5% | BT-549 breast 54.2% | MDA-MB-435 melanoma 81.1% | SW-620 colon 90.6% | MCF7 breast 73.1% | HCT-116 colon 21.4% | HCC-2998 colon 86.1% | KM12 colon 69.7%

Cc1ccc(C2=Nc3c(N)ncnc3NC(c3ccc4c(c3)OCO4)C2)cc1 (stereo not drawn)
active: MDA-MB-435 melanoma -34.5% | HCC-2998 colon 2.97%
inactive: T-47D breast 70.5% | BT-549 breast 61.4% | SW-620 colon 18.3% | MCF7 breast 25.9% | HCT-116 colon 47% | KM12 colon 35.3%

CC(=O)N1N=C(c2ccc(Nc3nc(Nc4ccc(Cl)cc4)nc(Nc4ccc(Cl)cc4)n3)cc2)CC1c1ccco1 (stereo not drawn)
inactive: T-47D breast 67.6% | BT-549 breast 104% | MDA-MB-435 melanoma 84.5% | SW-620 colon 114% | MCF7 breast 83% | HCT-116 colon 91.3% | HCC-2998 colon 128% | KM12 colon 92.7%

COc1ccc2[nH]cc(-c3nc(-c4cn(C)c5c(Cl)nccc45)cs3)c2c1
inactive: T-47D breast 11.6% | BT-549 breast 45% | MCF7 breast 43.9% | HCT-116 colon 43.9% | HCC-2998 colon 62% | KM12 colon 32%
active: MDA-MB-435 melanoma 6.78% | SW-620 colon -5.25%

O=[N+]([O-])c1ccc(N/N=C(/C(=N/Nc2ccc([N+](=O)[O-])cc2)c2ccccc2)c2ccccc2)cc1
inactive: T-47D breast 88.8% | BT-549 breast 102% | MDA-MB-435 melanoma 86.4% | SW-620 colon 47.6% | MCF7 breast 60.2% | HCT-116 colon 51.7% | HCC-2998 colon 105% | KM12 colon 106%

N#C/C(=C\c1ccc2ccccc2c1)c1cc2ccccc2[nH]1
active: MDA-MB-435 melanoma -19%
inactive: T-47D breast 32.9% | BT-549 breast 59.8% | SW-620 colon 15.8% | MCF7 breast 14.4% | HCT-116 colon 16.8% | HCC-2998 colon 60.4% | KM12 colon 25.5%

O=C1c2cccnc2C(=O)c2c1c(C(=O)NCCCN1CCCCC1)c1ccccn21
active: T-47D breast -48.6% | MDA-MB-435 melanoma -80.5% | SW-620 colon -66% | MCF7 breast -49.5% | HCT-116 colon -57.6% | HCC-2998 colon -56.7% | KM12 colon -17.8%
inactive: BT-549 breast 13.7%

CCCNC(=O)Oc1ccc(/C(=C(/C)Cc2ccc(OC)cc2)c2ccc(OCCCN(C)C)cc2)cc1
inactive: T-47D breast 70.2% | BT-549 breast 91.6% | MDA-MB-435 melanoma 80.3% | SW-620 colon 97.1% | MCF7 breast 36.3% | HCT-116 colon 59.5% | HCC-2998 colon 77.7% | KM12 colon 84.1%

CS(=O)(=O)c1cccc(-c2c(-c3cccc(OS(N)(=O)=O)c3)nc3sccn23)c1
inactive: T-47D breast 79.3% | BT-549 breast 100% | MDA-MB-435 melanoma 102% | SW-620 colon 99.7% | MCF7 breast 92% | HCT-116 colon 97.9% | HCC-2998 colon 104% | KM12 colon 103%

CS(=O)(=O)C1=CN(CCO)C(=O)N2CCCN=C12
inactive: T-47D breast 102% | BT-549 breast 102% | MDA-MB-435 melanoma 102% | SW-620 colon 93.4% | MCF7 breast 104% | HCT-116 colon 97% | HCC-2998 colon 98.6% | KM12 colon 105%

CO/N=C(/C)c1ccc(NC(=O)CSc2nnc(-c3ccncc3)n2-c2ccccc2)cc1
active: BT-549 breast 6.99% | HCT-116 colon 4.38%
inactive: T-47D breast 17.4% | MDA-MB-435 melanoma 47% | SW-620 colon 84.2% | MCF7 breast 42% | HCC-2998 colon 82.3% | KM12 colon 61.9%

CCN(CC)CCOc1ccc(-c2c(-c3ccccc3)c(=O)oc3ccccc23)cc1
inactive: T-47D breast 47% | BT-549 breast 69.3% | MDA-MB-435 melanoma 100% | SW-620 colon 87.3% | MCF7 breast 89.6% | HCT-116 colon 65.6% | HCC-2998 colon 99.1% | KM12 colon 100%

CC1(c2ccccc2O)NN=C(/N=C/c2cccc([N+](=O)[O-])c2)N1C(Cc1c[nH]c2ccccc12)C(=O)O (stereo not drawn)
inactive: T-47D breast 91.1% | BT-549 breast 97.5% | MDA-MB-435 melanoma 106% | SW-620 colon 94.9% | MCF7 breast 77.3% | HCT-116 colon 87% | HCC-2998 colon 97.8% | KM12 colon 96.4%

Cc1ccc(C(C(N)=O)C(C(N)=O)c2ccccc2)cc1 (stereo not drawn)
inactive: T-47D breast 112% | BT-549 breast 113% | MDA-MB-435 melanoma 109% | SW-620 colon 105% | MCF7 breast 112% | HCT-116 colon 101% | HCC-2998 colon 112% | KM12 colon 105%

CCOC(=O)c1ccc2[nH]c(O)c(C(=Nc3ccc(N(C)C(=O)CN4CCN(C)CC4)cc3)c3ccccc3)c2c1
inactive: T-47D breast 21.6%
active: BT-549 breast -75.9% | MDA-MB-435 melanoma -42% | SW-620 colon -34.4% | MCF7 breast -63.9% | HCT-116 colon -38.8% | HCC-2998 colon -55.2% | KM12 colon -33.4%
